About 7,900 targets were measured; listed, in parts, are those with a hit and a random draw of the rest. About 0.6% of all pairs of compound and target were hits. Unmarked numbers belong to inactive results.

Chain of UniProt Q01974 (Q01974 whole entry, looked up): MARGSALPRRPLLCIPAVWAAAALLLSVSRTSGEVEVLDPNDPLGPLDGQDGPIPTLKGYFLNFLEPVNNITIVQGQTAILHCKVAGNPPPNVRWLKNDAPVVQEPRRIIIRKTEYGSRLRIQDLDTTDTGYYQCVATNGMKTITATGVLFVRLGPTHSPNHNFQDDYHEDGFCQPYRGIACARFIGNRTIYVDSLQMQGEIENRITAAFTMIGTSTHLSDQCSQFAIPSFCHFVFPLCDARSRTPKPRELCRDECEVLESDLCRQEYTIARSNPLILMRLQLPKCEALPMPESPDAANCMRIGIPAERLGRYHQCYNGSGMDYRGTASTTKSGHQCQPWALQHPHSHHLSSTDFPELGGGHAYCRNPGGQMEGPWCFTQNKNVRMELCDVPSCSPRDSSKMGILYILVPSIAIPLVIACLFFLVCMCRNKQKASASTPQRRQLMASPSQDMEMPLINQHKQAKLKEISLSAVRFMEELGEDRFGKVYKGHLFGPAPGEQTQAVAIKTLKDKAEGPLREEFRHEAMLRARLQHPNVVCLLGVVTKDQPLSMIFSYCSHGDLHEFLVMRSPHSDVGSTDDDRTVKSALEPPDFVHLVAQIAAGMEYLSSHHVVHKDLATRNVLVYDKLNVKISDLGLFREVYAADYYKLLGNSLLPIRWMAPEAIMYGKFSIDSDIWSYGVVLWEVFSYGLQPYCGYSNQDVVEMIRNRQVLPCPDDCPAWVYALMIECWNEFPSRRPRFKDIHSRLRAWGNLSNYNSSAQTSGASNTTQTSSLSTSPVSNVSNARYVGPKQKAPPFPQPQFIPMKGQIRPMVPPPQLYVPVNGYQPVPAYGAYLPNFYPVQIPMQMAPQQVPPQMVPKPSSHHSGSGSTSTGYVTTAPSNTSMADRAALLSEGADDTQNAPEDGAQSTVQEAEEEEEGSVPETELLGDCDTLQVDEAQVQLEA
Chain of UniProt P27694 (P27694 whole entry, looked up): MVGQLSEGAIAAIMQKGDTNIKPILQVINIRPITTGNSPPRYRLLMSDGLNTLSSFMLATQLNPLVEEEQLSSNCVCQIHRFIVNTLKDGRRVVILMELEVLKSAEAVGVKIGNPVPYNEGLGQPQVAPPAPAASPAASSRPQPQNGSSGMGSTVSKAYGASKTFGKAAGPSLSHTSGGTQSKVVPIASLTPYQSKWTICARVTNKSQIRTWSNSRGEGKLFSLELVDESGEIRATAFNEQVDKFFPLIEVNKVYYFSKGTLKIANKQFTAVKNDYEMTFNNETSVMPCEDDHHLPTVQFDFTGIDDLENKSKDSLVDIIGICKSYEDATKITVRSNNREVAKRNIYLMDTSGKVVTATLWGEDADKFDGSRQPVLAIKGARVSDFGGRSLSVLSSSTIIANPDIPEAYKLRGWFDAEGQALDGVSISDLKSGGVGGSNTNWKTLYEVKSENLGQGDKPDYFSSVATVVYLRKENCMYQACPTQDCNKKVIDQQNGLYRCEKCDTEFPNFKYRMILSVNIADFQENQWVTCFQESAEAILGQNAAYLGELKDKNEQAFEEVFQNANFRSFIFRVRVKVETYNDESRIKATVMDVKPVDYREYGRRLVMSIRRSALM
Chain of UniProt Q8NBX0 (Q8NBX0 whole entry, looked up): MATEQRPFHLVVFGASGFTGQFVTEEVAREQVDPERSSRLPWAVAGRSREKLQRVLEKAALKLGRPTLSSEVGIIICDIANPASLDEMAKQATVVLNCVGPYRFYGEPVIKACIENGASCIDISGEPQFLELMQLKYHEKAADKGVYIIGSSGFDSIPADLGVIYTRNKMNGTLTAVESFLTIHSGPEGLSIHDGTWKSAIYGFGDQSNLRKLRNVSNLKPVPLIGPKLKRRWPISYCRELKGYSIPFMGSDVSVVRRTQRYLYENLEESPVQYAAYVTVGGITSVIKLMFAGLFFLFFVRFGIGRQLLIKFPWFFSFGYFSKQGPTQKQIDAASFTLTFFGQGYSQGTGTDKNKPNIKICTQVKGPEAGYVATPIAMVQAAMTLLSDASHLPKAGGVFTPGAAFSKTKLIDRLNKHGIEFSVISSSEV
Chain of UniProt Q9NTJ5 (Q9NTJ5 whole entry, looked up): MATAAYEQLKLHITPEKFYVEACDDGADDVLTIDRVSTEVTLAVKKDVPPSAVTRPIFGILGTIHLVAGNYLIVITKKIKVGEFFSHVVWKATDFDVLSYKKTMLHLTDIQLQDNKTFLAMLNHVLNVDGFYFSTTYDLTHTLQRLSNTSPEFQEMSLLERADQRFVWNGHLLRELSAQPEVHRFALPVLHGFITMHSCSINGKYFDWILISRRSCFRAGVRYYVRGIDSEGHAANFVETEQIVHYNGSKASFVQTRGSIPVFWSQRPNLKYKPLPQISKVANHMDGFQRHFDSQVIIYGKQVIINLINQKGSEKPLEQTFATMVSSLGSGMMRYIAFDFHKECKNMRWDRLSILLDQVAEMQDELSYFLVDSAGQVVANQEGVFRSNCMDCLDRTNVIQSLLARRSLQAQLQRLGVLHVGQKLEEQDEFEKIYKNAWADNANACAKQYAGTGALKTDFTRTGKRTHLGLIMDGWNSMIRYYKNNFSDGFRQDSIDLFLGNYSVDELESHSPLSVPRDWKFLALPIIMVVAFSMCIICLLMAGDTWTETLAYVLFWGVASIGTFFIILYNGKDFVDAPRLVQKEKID
Chain of UniProt Q96ER3 (Q96ER3 whole entry, looked up): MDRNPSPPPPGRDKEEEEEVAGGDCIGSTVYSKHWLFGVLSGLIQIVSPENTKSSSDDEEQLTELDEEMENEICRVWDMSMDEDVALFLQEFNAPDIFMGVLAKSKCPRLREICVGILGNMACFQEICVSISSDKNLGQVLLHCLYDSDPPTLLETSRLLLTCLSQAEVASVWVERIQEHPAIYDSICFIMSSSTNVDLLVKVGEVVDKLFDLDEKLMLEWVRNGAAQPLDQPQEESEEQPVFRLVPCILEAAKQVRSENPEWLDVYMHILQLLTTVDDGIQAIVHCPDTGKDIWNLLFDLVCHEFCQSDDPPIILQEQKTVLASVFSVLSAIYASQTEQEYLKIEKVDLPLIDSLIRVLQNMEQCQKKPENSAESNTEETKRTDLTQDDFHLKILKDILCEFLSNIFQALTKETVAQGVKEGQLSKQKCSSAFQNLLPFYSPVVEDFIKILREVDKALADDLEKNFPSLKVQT
Chain of UniProt Q6NT16 (Q6NT16 whole entry, looked up): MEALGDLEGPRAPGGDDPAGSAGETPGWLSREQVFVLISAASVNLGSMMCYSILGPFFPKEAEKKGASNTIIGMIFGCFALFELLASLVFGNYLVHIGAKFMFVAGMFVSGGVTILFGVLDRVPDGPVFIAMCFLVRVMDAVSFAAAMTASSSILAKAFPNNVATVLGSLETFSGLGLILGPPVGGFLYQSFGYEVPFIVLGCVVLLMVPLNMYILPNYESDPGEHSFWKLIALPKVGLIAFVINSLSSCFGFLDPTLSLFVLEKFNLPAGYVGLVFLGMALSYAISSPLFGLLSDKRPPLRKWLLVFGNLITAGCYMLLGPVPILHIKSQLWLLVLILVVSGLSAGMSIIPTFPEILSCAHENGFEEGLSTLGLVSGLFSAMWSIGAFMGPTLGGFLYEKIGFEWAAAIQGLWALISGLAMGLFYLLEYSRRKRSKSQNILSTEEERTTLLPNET
Chain of UniProt Q9Y6Y8 (Q9Y6Y8 whole entry, looked up): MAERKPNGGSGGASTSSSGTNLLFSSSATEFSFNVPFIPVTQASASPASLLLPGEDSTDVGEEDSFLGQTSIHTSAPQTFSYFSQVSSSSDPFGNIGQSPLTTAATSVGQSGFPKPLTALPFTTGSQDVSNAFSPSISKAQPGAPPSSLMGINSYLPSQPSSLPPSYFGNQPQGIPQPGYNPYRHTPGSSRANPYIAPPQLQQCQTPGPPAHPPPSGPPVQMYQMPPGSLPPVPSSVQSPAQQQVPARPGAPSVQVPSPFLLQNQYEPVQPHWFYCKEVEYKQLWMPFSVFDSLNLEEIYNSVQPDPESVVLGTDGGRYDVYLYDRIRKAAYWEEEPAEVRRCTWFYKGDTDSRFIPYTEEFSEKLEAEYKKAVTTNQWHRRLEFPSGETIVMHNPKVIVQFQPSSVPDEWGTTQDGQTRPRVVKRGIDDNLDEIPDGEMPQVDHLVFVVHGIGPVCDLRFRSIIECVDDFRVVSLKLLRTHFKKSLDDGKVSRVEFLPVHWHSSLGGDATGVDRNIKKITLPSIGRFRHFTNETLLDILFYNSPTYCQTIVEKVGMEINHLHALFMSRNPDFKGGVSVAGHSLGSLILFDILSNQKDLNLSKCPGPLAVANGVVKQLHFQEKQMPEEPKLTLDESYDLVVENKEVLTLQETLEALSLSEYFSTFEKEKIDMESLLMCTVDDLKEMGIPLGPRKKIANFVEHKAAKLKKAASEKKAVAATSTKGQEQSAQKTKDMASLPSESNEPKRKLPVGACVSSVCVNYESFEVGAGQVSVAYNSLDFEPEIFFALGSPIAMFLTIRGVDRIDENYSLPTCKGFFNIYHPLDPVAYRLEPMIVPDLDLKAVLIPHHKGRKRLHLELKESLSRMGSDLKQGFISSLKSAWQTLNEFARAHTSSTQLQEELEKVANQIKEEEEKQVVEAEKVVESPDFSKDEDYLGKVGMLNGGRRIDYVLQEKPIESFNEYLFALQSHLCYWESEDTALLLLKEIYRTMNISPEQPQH
Chain of UniProt Q86VR2 (Q86VR2 whole entry, looked up): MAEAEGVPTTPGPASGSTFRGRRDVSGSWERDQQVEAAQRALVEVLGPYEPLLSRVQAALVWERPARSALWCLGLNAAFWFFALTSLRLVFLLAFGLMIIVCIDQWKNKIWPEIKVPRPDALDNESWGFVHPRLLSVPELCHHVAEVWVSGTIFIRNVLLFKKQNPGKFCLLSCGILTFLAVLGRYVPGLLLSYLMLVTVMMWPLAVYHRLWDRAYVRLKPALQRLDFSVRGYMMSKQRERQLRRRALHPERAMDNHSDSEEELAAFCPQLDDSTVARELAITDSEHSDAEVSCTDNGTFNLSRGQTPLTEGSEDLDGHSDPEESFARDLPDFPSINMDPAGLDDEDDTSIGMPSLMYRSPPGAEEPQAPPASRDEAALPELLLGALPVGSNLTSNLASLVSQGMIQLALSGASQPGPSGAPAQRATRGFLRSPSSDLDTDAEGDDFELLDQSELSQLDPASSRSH

Compound in the assay: Cc1nc(Nc2n[nH]c3c2CN(C(=O)N[C@H](CN(C)C)c2ccccc2)C3(C)C)c2sccc2n1
Description: log2 fold change, soluble protein after heating vs DMSO (PISA); higher = thermal stabilisation; K562 cells, 10 uM, 30 min; active = over 0.2 and 3.5 SD of the protein, either way, in both replicates (recomputed). In a few lines:
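K562 cells at 2×10^6 cells/mL were treated with 10 μM compound for 30 min. Aliquots were heated for 3 min across 48°C-58°C, pooled, and extracted in PBS with 0.5% NP-40 at 4°C; soluble protein was the supernatant after 21,000xg for 90 min. Soluble protein was quantified by TMTpro 16plex LC-MS/MS with channel sums equalised, and reported as log2 fold change in thermal stability against DMSO controls, with values from duplicates.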
For SIDT2 isoform 2 (UniProt Q8NBJ9), the log2 fold change is 0.104.

As to ROR2 (UniProt Q01974), the log2 fold change was -0.105.

With RAP1GDS1 isoform 5 (UniProt P52306), the log2 fold change was -0.105.

On to SKP1 (UniProt P63208), for which the log2 fold change is -0.011.

Regarding REL (UniProt Q04864), the log2 fold change was -0.438 (active).

SERINC3 (UniProt Q13530): the log2 fold change was 0.039.

For RPS9 (UniProt P46781), the log2 fold change is 0.206.

Consider RB1CC1 (UniProt Q8TDY2), for which the log2 fold change was 0.078.

Take SAFB2 (UniProt Q14151): the log2 fold change was 0.117.

In the case of RAB3IL1 (UniProt Q8TBN0), the log2 fold change was 0.012.

As for RPS6KA1 isoform 2 (UniProt Q15418), the log2 fold change is -0.569 (active).

On to RPRD1B (UniProt Q9NQG5), for which the log2 fold change is -0.072.

With RPS3 (UniProt P23396), the log2 fold change was 0.193.

Consider SEC24A (UniProt O95486), for which the log2 fold change was 0.021.

Consider SCCPDH (UniProt Q8NBX0), for which the log2 fold change was 0.019.

Consider RPS27A (UniProt P62979), for which the log2 fold change is 0.2.

As to ROCK2 (UniProt O75116), the log2 fold change was -0.202.

For SACM1L (UniProt Q9NTJ5), the log2 fold change is -0.002.

As to RPA1 (UniProt P27694), the log2 fold change was -0.1.

Consider RNASEH2A (UniProt O75792), for which the log2 fold change is 0.024.

Regarding RGS10 (UniProt O43665), the log2 fold change is 0.002.

Regarding SDHAF2 (UniProt Q9NX18), the log2 fold change is 0.022.

As for SEPTIN5 (UniProt Q99719), the log2 fold change is 0.002.

SAMD4B (UniProt Q5PRF9): the log2 fold change was -0.312.

On to SCD (UniProt O00767), for which the log2 fold change is -0.007.

With SEC23IP (UniProt Q9Y6Y8), the log2 fold change is -0.061.

Turning to SLC18B1 (UniProt Q6NT16), the log2 fold change was 0.04.

On to SAAL1 (UniProt Q96ER3), for which the log2 fold change is 0.161.

On to SENP6 (UniProt Q9GZR1), for which the log2 fold change is -0.038.

In the case of RPS12 (UniProt P25398), the log2 fold change is 0.126.

With RANBP2 (UniProt P49792), the log2 fold change is 0.087.

RETREG3 (UniProt Q86VR2): the log2 fold change was 0.003.

The record behind these values is the supplement of paper PMC10849652.
